This note sets out measurements from PubChem BioAssay AID1376 (SRMLSC, 2008).

In all, about 220,000 compounds went through this assay and about 530 (0.24%) were called active. No stated cut-off is given here; in the data, active means inhibition above about 13%; inconclusive means no clear call, values can overlap the other calls; inactive means below that. For the sample, actives were picked, then their nearest neighbours and some compounds at random. Measured potencies and affinities stand elsewhere.

The target of the experiment is Bifunctional protein GlmU (Mycobacterium tuberculosis (strain ATCC 25618 / H37Rv)) (UniProt P9WMN3). The experiment can be described thus: inhibition of mycobacterial GlmU enzyme – biochemical, glucosamine-1-phosphate acetyltransferase (AID 1376).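 Further: 0% = complete reaction with vehicle and 100% = reaction without substrate.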 The conditions noted are these: M. tuberculosis GlmU acetyltransferase enzyme assay; hits give high values;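 tested at 30 µM in the primary screen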.
Sequence of Bifunctional protein GlmU (Mycobacterium tuberculosis (strain ATCC 25618 / H37Rv)) (P9WMN3 whole entry, looked up): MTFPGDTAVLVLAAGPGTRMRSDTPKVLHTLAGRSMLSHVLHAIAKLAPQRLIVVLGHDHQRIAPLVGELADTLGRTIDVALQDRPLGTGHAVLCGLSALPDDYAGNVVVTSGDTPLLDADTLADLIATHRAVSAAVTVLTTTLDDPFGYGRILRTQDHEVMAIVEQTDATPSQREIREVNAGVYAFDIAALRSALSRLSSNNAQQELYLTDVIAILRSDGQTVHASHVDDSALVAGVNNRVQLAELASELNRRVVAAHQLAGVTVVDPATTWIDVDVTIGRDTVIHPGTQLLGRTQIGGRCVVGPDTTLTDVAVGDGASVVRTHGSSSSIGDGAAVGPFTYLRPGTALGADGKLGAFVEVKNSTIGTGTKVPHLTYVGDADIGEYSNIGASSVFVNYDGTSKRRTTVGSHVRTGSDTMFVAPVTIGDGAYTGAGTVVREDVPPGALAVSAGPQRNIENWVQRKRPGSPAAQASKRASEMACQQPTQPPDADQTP
For `CCCCNC(=O)c1ccc(NC(C)=O)c(Cl)c1`, the inhibition was -5.13% (inactive). For the compound `CCN(C(=O)c1cc2c(=O)[nH]c3ccc(C)cc3c2s1)c1cccc(C)c1`, the inhibition is 0.79% (inactive).

`CCOC(=O)CSc1nnc(-c2ccc3ncccc3c2)n1C`: the inhibition was 0.08% (inactive). For `COc1ccc(C(=O)NC(=S)NC(C)(C)C)cc1Br` the value was -2.26% (inactive). As for `N#C/C(=C/c1ccncc1)c1nc2ccccc2s1`, the figure is -6.23% (inactive). As for `S=c1[nH]nc(-c2ccccc2)n1/N=C/C=C/c1ccco1`, the figure is 6.1% (inactive).

On to `O=[N+]([O-])c1cccc(/C=N/Nc2ccccn2)c1`, for which the inhibition is 0.69% (inactive).

For `O=c1cc(O)c2ccc(O)cc2o1`, the inhibition is 4.26% (inactive). With `NC(=S)n1[nH]c(-c2ccc([N+](=O)[O-])cc2)c(N=Nc2ccccc2[N+](=O)[O-])c1=O`, the inhibition was -2.18% (inactive). Turning to `Cc1cc(-c2ccccc2C(=O)NCc2ccccc2)on1`, the inhibition was 2.22% (inactive). For `CCOC(=O)C1CCN(C(=O)Nc2ccc3nc(-c4ccco4)c(-c4ccco4)nc3c2)CC1` the value was 11.1% (inactive); for `COc1ccc(-c2cc(C(=O)N3CCN(c4ccccc4OC)CC3)no2)cc1OC`, -2.36% (inactive); for `Cc1onc(-c2ccccc2Cl)c1C(=O)N1CCN=C1SCc1cccnc1`, 27.2% (active).

For `CCC(C)C1NC(=S)N(C2CCCCC2)C1=O` (stereo unspecified), the inhibition was 15.5% (active). For `COc1cccc(-c2cc(-c3cccnc3)nc(N)c2C#N)c1` the value was 2.15% (inactive); for `O=C1NC(Cc2c[nH]c3ccccc23)C(=O)N1Cc1ccc(CN2C(=O)NC(Cc3c[nH]c4ccccc34)C2=O)cc1` (stereo unspecified), 3.5% (inactive). In the case of `COc1ccc(CSc2nnc(NC(C)=O)s2)cc1[N+](=O)[O-]`, the inhibition was -1.4% (inactive). `CC(C)NC(=O)c1ccccc1NC(=O)CS(=O)(=O)Cc1ccccc1`: the inhibition is -2.67% (inactive). As for `O=C(c1ccc(C(F)(F)F)cc1)c1c[nH]c(C(=O)NCCCn2ccnc2)c1`, the figure is -1.27% (inactive); as for `CC(Sc1nnc2ccccn12)C(=O)Nc1ccc(Cl)cn1` (stereo unspecified), 8.91% (inactive). `Cn1c(SCc2ccccn2)nnc1-c1cnccn1`: the inhibition was 13.4% (active).

Consider `CC(C)(C)c1ccc(S(=O)(=O)Nc2ccc(Cc3ccncc3)cc2)cc1`, for which the inhibition is 0.43% (inactive). For `C=CCOc1ccc(C2C(C(=O)c3cccs3)=C(O)C(=O)N2c2nnc(C)s2)cc1` (stereo unspecified) the value was 15% (active); for `COc1ccc(/C=C/C(=O)C2CC2)cc1COc1cccc(C)c1C`, 1.77% (inactive); for `COc1ccc(NC2=C(Cl)C(=O)N(c3ccccc3)C2=O)c(OC)c1`, 4.46% (inactive).

With `CC1Oc2ccccc2C=C1/C=N/Nc1ccc(C(=O)O)cc1` (stereo unspecified), the inhibition was 4.4% (inactive). As for `O=C(O)c1cc(O)ccc1-c1ccc(O)cc1`, the figure is 0.42% (inactive). Consider `Cc1oc2cc(O)ccc2c(=O)c1-c1cnn(-c2ccccc2)c1`, for which the inhibition was 1.72% (inactive). For `O=C(O)C(Cl)Cl`, the inhibition was 2.18% (inactive). Take `C/C(=N\N1CCN(C)CC1)c1ccc(Cl)c(Cl)c1`: the inhibition was -1.93% (inactive). As for `O=C(O)C[C@@H]1C(=O)O[C@@H]2C(COC(=O)c3cc(O)c(O)c(O)c3)O[C@@H](OC(=O)c3cc(O)c(O)c(O)c3)[C@@H](OC(=O)c3cc(O)c(O)c4c3[C@H]1[C@H](O)C(=O)O4)[C@H]2OC(=O)c1cc(O)c(O)c(O)c1` (stereo partly specified), the figure is 67.3% (active).

In general, inhibition refers to the relative decrease from the control value, in per cent.
